Source: PubChem BioAssay (EPA / NIEHS)
Records with an inconclusive call do not appear. The source made the active and inactive calls. The calls were made as follows, unless noted: active = hit-call score of the fitted dose curve at least 0.9, where 1 is the maximum; inactive = score below 0.9.

How the values were obtained:
[1] = IUF_NPC2c_oligodendrocyte_migration_120hr: Leibniz Research Institute for Environmental Medicine (IUF) 120-hour Neural Progenitor Cell Migration Assay for Oligodendrocyte Migration (NPC2c) (AID 2284297);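 also: O4-positive oligodendrocyte migration distance divided by radial glia migration distance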
How it was run: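 hNPC spheres (GW 16-19 cortex), PDL/laminin, DMEM/F12 3:1 + 1% N2, 37C. Dosing day 0–5, half feed day 3, DMSO ≤0.1%. Fixed 120 h; O4 ICC + Hoechst, HCI. Readout: mean oligodendrocyte distance from sphere edge / radial glia distance.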

[2] = IUF_NPC2a_radial_glia_migration_120hr: Leibniz Research Institute for Environmental Medicine (IUF) 120-hour Neural Progenitor Cell Migration Assay for Radial Glia Migration (NPC2a) (AID 2284298)
How it was run: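 Hoechst-stained nuclei imaged at 120 h; algorithm maps sphere core by densest nuclei, sets migration edge at density threshold, gives radial glia migration distance (um) per well vs DMSO. hNPC spheres (0.3 mm), PDL/laminin, DMEM/F12 3:1 + 1% N2.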

[3] = IUF_NPC3_neuronal_differentiation_120hr: Leibniz Research Institute for Environmental Medicine (IUF) 120-hour Neuronal Differentiation Assay (NPC3) (AID 2284301)
How it was run: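 Human fetal (GW 16-19) neural progenitor spheres (0.3 mm) plated on poly-D-lysine/laminin in N2 differentiation medium, exposed 120 h at 37C with half-medium renewal day 3; 7 concentrations. TUBB3+ cells as % of Hoechst nuclei, CNN-identified; DMSO baseline.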

[4] = IUF_NPC4_neurite_length_120hr: Leibniz Research Institute for Environmental Medicine (IUF) 120-hour Neuronal Morphology Assay for Neurite Length (NPC4) (AID 2284302)
How it was run: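 Human fetal neural progenitor spheres (0.3 mm) plated on poly-D-lysine/laminin in N2 differentiation medium, exposed from day 0 for 120 h with half-medium refresh at day 3, 37C. Mean neurite length (um) of TUBB3-positive neurons from skeletonized immunostaining images; DMSO ≤0.1%.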

[5] = IUF_NPC4_neurite_area_120hr: Leibniz Research Institute for Environmental Medicine (IUF) 120-hour Neuronal Morphology Assay for Neurite Area (NPC4) (AID 2284305; active = hit-call score of the fitted dose curve at least 0.9, where 1 is the maximum)
How it was run: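 Human fetal neural progenitor spheres (0.3 mm) plated on poly-D-lysine/laminin in N2 differentiation medium, exposed 120 h (7 concentrations, DMSO ≤0.1%, half-medium refresh day 3). Fixed, TUBB3 immunostained; mean neurite area per neuron by Omnisphero skeletonization.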

[6] = IUF_NPC2-5_cell_number_120hr: Cell Number Assessment at 120 hours in the Leibniz Research Institute for Environmental Medicine (IUF) Neural Progenitor Cell Migration and Differentiation Assay (NPC2-5) (AID 2284308);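 also: count of Hoechst-stained nuclei in migration zone around plated human neural progenitor spheres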
How it was run: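 Hoechst-stained nuclei within the migration area were counted by automated high content imaging after 120 h. Single hNPC spheres differentiated on poly-D-lysine/laminin in DMEM/F12 (3:1) with 1% N2, compound present throughout, DMSO ≤0.1%.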

[7] = IUF_NPC2-5_viability_120hr: Viability Assessment at 120 hours in the Leibniz Research Institute for Environmental Medicine (IUF) Neural Progenitor Cell Migration and Differentiation Assay (NPC2-5) (AID 2284312)
How it was run: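 Human fetal neural progenitor spheres (0.3 mm) plated on poly-D-lysine/laminin in N2 differentiation medium, exposed 120 h with half-medium refresh at day 3. Viability by alamar blue resazurin fluorescence; 7 concentrations, DMSO max 0.1%.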

[8] = read-out: Collagen IV, COL4A1 (gene 1282); test: BSK_MyoF_CollagenIV: BioMAP Diversity Plus: MyoF Assay for Collagen IV Biomarker Activity (AID 2284247); conditions: primary human lung fibroblasts
How it was run: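 Steps: dose human lung fibroblasts; culture 24 h; quantify Collagen IV by ELISA; fit increase versus DMSO control. Parallel SRB total-protein staining (0.1% SRB after 10% TCA fixation, 560 nm) tracks overt cytotoxicity.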

[9] = read-out: Plasminogen activator inhibitor-1 (PAI1), SERPINE1 (gene 5054); test: BSK_MyoF_PAI1: BioMAP Diversity Plus: MyoF Assay for Plasminogen activator inhibitor-1 (PAI1) Biomarker Activity (AID 2284256); conditions: primary human lung fibroblasts;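 also: PAI-1 protein level measured by ELISA in fibroblast cultures; PAI-1 read 24 h after compound addition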
How it was run: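 MyoF lung fibroblasts, human primary; compound 24 h; PAI-1 ELISA; positive-direction fit vs DMSO baseline; parallel SRB total-protein staining for cytotoxicity.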

[10] = read-out: Interleukin-8 (IL8), CXCL8 (gene 3576); test: BSK_MyoF_IL8: BioMAP Diversity Plus: MyoF Assay for Interleukin-8 (IL8) Biomarker Activity (AID 2284261); conditions: primary human lung fibroblasts
How it was run: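 Lung fibroblasts (human primary) → chemical exposure → 24 h → IL-8 measured by ELISA. Signal increase scored versus DMSO control.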

Decorin, DCN (gene 1634) = test: BSK_MyoF_Decorin: BioMAP Diversity Plus: MyoF Assay for Decorin Biomarker Activity (AID 2284265); conditions: primary human lung fibroblasts
How it was run: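 ELISA readout of decorin, 24 h post-dosing; primary human lung fibroblast (MyoF) culture; gain-of-signal fit vs DMSO baseline.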

[11] = BSK_MyoF_SRB: Viability Assessment in the BioMAP Diversity Plus: MyoF Assay (AID 2284267); conditions: primary human lung fibroblasts;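 also: total protein by SRB absorbance in parallel cultures as cytotoxicity measure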
How it was run: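 Read-out is SRB absorbance at 560 nm, reflecting total protein in parallel lung fibroblast cultures harvested 24 h after compound addition. Cells were TCA-fixed (10%) and stained with 0.1% SRB; activity is referenced to DMSO.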

[12] = read-out: Matrix Metallopeptidase 1 (MMP1), MMP1 (gene 4312); test: BSK_MyoF_MMP1: BioMAP Diversity Plus: MyoF Assay for Matrix Metallopeptidase 1 (MMP1) Biomarker Activity (AID 2284268); conditions: primary human lung fibroblasts
How it was run: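 Cells: human lung fibroblasts. Exposure: 24 h chemical dosing. Detection: ELISA for MMP1. Analysis: upward fitting against DMSO negative control.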

[13] = read-out: TIMP metallopeptidase inhibitor 1 (TIMP1), TIMP1 (gene 7076); test: BSK_MyoF_TIMP1: BioMAP Diversity Plus: MyoF Assay for TIMP metallopeptidase inhibitor 1 (TIMP1) Biomarker Activity (AID 2284269); conditions: primary human lung fibroblasts
How it was run: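 ELISA quantified TIMP-1 levels after 24 h dosing of primary human lung fibroblasts, with DMSO as baseline. Parallel SRB total protein staining (0.1% SRB after TCA fixation, 560 nm) flagged overt cytotoxicity.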

[14] = IUF_NPC5_oligodendrocyte_differentiation_120hr: Leibniz Research Institute for Environmental Medicine (IUF) 120-hour Oligodendrocyte Differentiation Assay (NPC5) (AID 2284304; active = hit-call score of the fitted dose curve at least 0.9, where 1 is the maximum;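 also: primary human fetal neural progenitor spheres plated to migrate and differentiate; share of O4-positive cells among Hoechst nuclei found by CNN image analysis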)
How it was run: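 hNPC spheres, fetal cortex GW 16-19; PDL/laminin, DMEM:F12 3:1 + 1% N2, 37C/5% CO2; 7 concentrations + solvent control, 5 d exposure, half-change day 3. Readout: %O4+ of Hoechst+ nuclei in migration area, CNN classification; DMSO baseline.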

[15] = VALA_TUBHUV_Agonist_CellCount: Viability Assessment in the VALA Sciences human Umbilical Vein Endothelial Tubule Formation (TUBHUV) Agonism Assay (AID 2284309; active = hit-call score of the fitted dose curve at least 0.9, where 1 is the maximum)
How it was run: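 HUVEC co-cultured 1:3 with HDF for 3 days in 10 ng/ml VEGF, then compounds added in VEGF medium for a further 3 days (72 h). Nuclear-stain/CD31 imaging cell count. Positive-direction fit versus 0.1% DMSO vehicle.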

Measured: AC50

CCOP(=S)(OCC)SCCSCC
inactive: [1] | [2] | [3] | [4] | [5] | [6] | [7]

CC(=NC#N)N(C)Cc1ccc(Cl)nc1
inactive: [1] | [2] | [3] | [4] | [5] | [6] | [7]

CN(C)[C@@H]1C(=O)C(C(N)=O)=C(O)[C@@]2(O)C(=O)C3=C(O)c4c(O)cccc4[C@@](C)(O)[C@H]3[C@H](O)[C@@H]12
active: [1] 55.1 µM | [2] 42.5 µM | [6] 72.5 µM
not listed: [5]
inactive: all other assays above

CCOP(=O)(OCC)Oc1cc(C)nc(C(C)C)n1
inactive: [1] | [2] | [3] | [4] | [14] | [5] | [6] | [7]

CCOP(=S)(Oc1cnc(C(C)(C)C)nc1)OC(C)C (stereo not given)
inactive: [1] | [2] | [3] | [4] | [14] | [5] | [6] | [7]

CCOC(=O)CC(SP(=O)(OC)OC)C(=O)OCC (stereo not given)
inactive: [1] | [2] | [3] | [4] | [14] | [5] | [6] | [7]

CCCSP(=O)(OCC)SCCC
inactive: [1] | [2] | [3] | [4] | [14] | [5] | [6] | [7]

CCOP(=S)(OCC)Oc1cc(C)nc(C(C)C)n1
inactive: [1] | [2] | [3] | [4] | [14] | [5] | [6] | [7]

CON=C(C(=O)OC)c1ccccc1CON=C(C)c1cccc(C(F)(F)F)c1
active: [1] 71.2 µM | [2] 11.8 µM | [3] 1.06 µM | [4] 24.7 µM | [14] 7.95 µM | [5] 0.127 µM
inactive: [6] | [7]

CCOP(=S)(OCC)OC(Cl)C(Cl)(Cl)Cl (stereo not given)
inactive: [1] | [3] | [4] | [14] | [5] | [6] | [7]
active: [2] 22.8 µM

CCCCSP(=O)(SCCCC)SCCCC
inactive: [1] | [2] | [3] | [4] | [14] | [5] | [6] | [7]

CC(C)N(C(=O)SCC(Cl)=C(Cl)Cl)C(C)C
inactive: [1] | [3] | [4] | [14] | [6] | [7]
active: [2] 4.18 µM
